Measured values reported in PMC5540273 (PLoS ONE, 2017).

What follows are compounds tested on T1, ERK1. Details: concentration: 1 μM,replicates: in singlicate; n = 1.
T1 construct: gene MAPK3
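Note: KINOMEscan kinase panel screen.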

Going from `Cl.Cl.NC[C@H](Cc1ccc(C(F)(F)F)cc1)NC(=O)c1cc(Br)c(-c2ccnc3[nH]ccc23)s1` [GSK1487252] to `COc1ccc(C[C@@H](CN)NC(=O)c2cc(Br)c(-c3ccnc4[nH]ccc34)s2)cc1.Cl.Cl` [GSK1389063], the “%Inh” value falls from 31% to 12%.

`Nc1nc(Nc2ccccc2)cc(-c2ccc3c(N)n[nH]c3c2)n1` [GSK2225749] and `CC(C)Nc1cc(-c2ccc3c(N)n[nH]c3c2)nc(N)n1` [GSK2221681] are the same in “%Inh” value: 0% for the first, 0% for the second.

First: CC(C)N1C(=O)Cc2cc(Nc3ncc(C(F)(F)F)c(NCc4cccc(S(C)(=O)=O)c4)n3)ccc21
Second: CCN(CC)CCOc1ccc(Nc2ncc3cc(-c4c(Cl)cccc4Cl)c(=O)n(C)c3n2)cc1 [SB-601273]
The “%Inh” value of the first is lower: 0% for the first, 30% for the second.

`Cl.Cl.NC[C@H](CC1CCCCC1)NC(=O)c1cc(Br)c(-c2ccnc3[nH]ccc23)s1` [GSK1581427] and `O=C(NCCCN1CCOC1=O)c1cnc(NCc2cc(Cl)ccc2Cl)nc1NC1CCCC1` are the same in “%Inh” value: 1% for the first, 1% for the second.

Going from `CN(C)CC(O)COc1ccc(Nc2nccc(-c3cnn4nc(N5CCOCC5)ccc34)n2)cc1` (stereo not drawn) [GW767488] to `CN(C)CCOc1ccc(-c2cc(-c3c[nH]nc3-c3ccccn3)ccn2)cc1` [GW835314], the “%Inh” value rises from 0% to 2%.

First: Cc1n[nH]c2ccc(-c3cc(OC[C@@H](N)Cc4ccccc4)cnc3-c3ccoc3)cc12.O=C(O)C(F)(F)F.O=C(O)C(F)(F)F [GSK507358]
Second: Cc1occc1-c1nc(N)c(OC[C@@H](N)Cc2c[nH]c3ccccc23)cc1-c1cc2c(C)n[nH]c2cn1 [GSK1660450]
The “%Inh” value of the first is higher: 79% for the first, 0% for the second.

`C[C@@H]1CCN(C(=O)CC#N)C[C@@H]1N(C)c1ncnc2[nH]ccc12` and `Cl.Cl.Nc1nc(-c2ccc3c(N)n[nH]c3c2)cc(N2CCCC(NC(=O)c3ccccc3)C2)n1` (stereo not drawn) [GSK2286775] are the same in “%Inh” value: 0% for the first, 0% for the second.

First: Cl.Oc1cc(-c2nc(-c3ccccc3)[nH]c2-c2ccncc2)ccc1Cl [SB-386023]
Second: Cc1ccc2c(-c3ccncc3)c(-c3ccc(F)cc3)nn2c1.Cl [GW461484]
The “%Inh” value of the first is lower: 0% for the first, 11% for the second.

`Cc1cc(C(=O)Nc2ccc(Oc3ccc4nc(NC(=O)C5CC5)cn4n3)cc2)nn1-c1ccccc1` and `Cc1ccc(-n2nc(C(C)(C)C)cc2NC(=O)Nc2ccc(OCCN3CCOCC3)c3ccccc23)cc1` [GW839464] are the same in “%Inh” value: 0% for the first, 0% for the second.

First: CCN(CC)CCCCNc1ncc2cc(-c3c(Cl)cccc3Cl)c(NC(=O)NC(C)(C)C)nc2n1
Second: O=C(NCCNc1ccnc(NCc2ccc(F)cc2)n1)c1cc2ccccc2s1 [GSK1379944]
The “%Inh” value of the first is lower: 0% for the first, 95.4% for the second.

Going from `CNC(=O)c1ccccc1Sc1ccc2c(/C=C/c3ccccn3)n[nH]c2c1` to `Cc1cc2cn[nH]c2cc1-c1cccc2c(N)c(C(N)=O)nnc12`, the “%Inh” value rises from 16% to 22%.

`NC(=O)c1cc(-c2ccccc2)cc2c(C3CCNCC3)c[nH]c12` [GSK301362] and `C[C@@H](Oc1cc(-c2cnn(C3CCNCC3)c2)cnc1N)c1c(Cl)ccc(F)c1Cl` are the same in “%Inh” value: 0% for the first, 0% for the second.

Going from `CCn1c(-c2nonc2N)nc2c(C#CC(C)(C)O)nc(OCCN)cc21.Cl.Cl` [GSK902056] to `C[C@H]1Oc2cc(cnc2N)-c2c(nn(C)c2C#N)CN(C)C(=O)c2ccc(F)cc21`, the “%Inh” value rises from 0% to 11%.

`C=CC(=O)Nc1cc2c(Nc3ccc(F)c(Cl)c3)ncnc2cc1OCCCN1CCOCC1` [GW781483] was tested, and the “%Inh” value was 0%.

These compounds were tested on T2, ERK2. Details: concentration: 1 μM,replicates: in singlicate; n = 1.
T2 construct: gene MAPK1

Compared with `Cl.Cl.NC[C@H](Cc1ccc(C(F)(F)F)cc1)NC(=O)c1cc(Br)c(-c2ccnc3[nH]ccc23)s1` [GSK1487252], `COc1ccc(C[C@@H](CN)NC(=O)c2cc(Br)c(-c3ccnc4[nH]ccc34)s2)cc1.Cl.Cl` [GSK1389063] is lower in “%Inh” value: 20% for the first, 19% for the second.

`Nc1nc(Nc2ccccc2)cc(-c2ccc3c(N)n[nH]c3c2)n1` [GSK2225749] and `CC(C)Nc1cc(-c2ccc3c(N)n[nH]c3c2)nc(N)n1` [GSK2221681] are the same in “%Inh” value: 0% for the first, 0% for the second.

Going from `CC(C)N1C(=O)Cc2cc(Nc3ncc(C(F)(F)F)c(NCc4cccc(S(C)(=O)=O)c4)n3)ccc21` to `CCN(CC)CCOc1ccc(Nc2ncc3cc(-c4c(Cl)cccc4Cl)c(=O)n(C)c3n2)cc1` [SB-601273], the “%Inh” value falls from 23% to 3%.

Compared with `Cl.Cl.NC[C@H](CC1CCCCC1)NC(=O)c1cc(Br)c(-c2ccnc3[nH]ccc23)s1` [GSK1581427], `O=C(NCCCN1CCOC1=O)c1cnc(NCc2cc(Cl)ccc2Cl)nc1NC1CCCC1` is higher in “%Inh” value: 12% for the first, 19% for the second.

`CN(C)CC(O)COc1ccc(Nc2nccc(-c3cnn4nc(N5CCOCC5)ccc34)n2)cc1` (stereo not drawn) [GW767488] and `CN(C)CCOc1ccc(-c2cc(-c3c[nH]nc3-c3ccccn3)ccn2)cc1` [GW835314] are the same in “%Inh” value: 12% for the first, 12% for the second.

Compared with `Cc1n[nH]c2ccc(-c3cc(OC[C@@H](N)Cc4ccccc4)cnc3-c3ccoc3)cc12.O=C(O)C(F)(F)F.O=C(O)C(F)(F)F` [GSK507358], `Cc1occc1-c1nc(N)c(OC[C@@H](N)Cc2c[nH]c3ccccc23)cc1-c1cc2c(C)n[nH]c2cn1` [GSK1660450] is lower in “%Inh” value: 70% for the first, 0% for the second.

`C[C@@H]1CCN(C(=O)CC#N)C[C@@H]1N(C)c1ncnc2[nH]ccc12` and `Cl.Cl.Nc1nc(-c2ccc3c(N)n[nH]c3c2)cc(N2CCCC(NC(=O)c3ccccc3)C2)n1` (stereo not drawn) [GSK2286775] are the same in “%Inh” value: 0% for the first, 0% for the second.

First: Cl.Oc1cc(-c2nc(-c3ccccc3)[nH]c2-c2ccncc2)ccc1Cl [SB-386023]
Second: Cc1ccc2c(-c3ccncc3)c(-c3ccc(F)cc3)nn2c1.Cl [GW461484]
The “%Inh” value of the first is higher: 25% for the first, 0% for the second.

Compared with `Cc1cc(C(=O)Nc2ccc(Oc3ccc4nc(NC(=O)C5CC5)cn4n3)cc2)nn1-c1ccccc1`, `Cc1ccc(-n2nc(C(C)(C)C)cc2NC(=O)Nc2ccc(OCCN3CCOCC3)c3ccccc23)cc1` [GW839464] is lower in “%Inh” value: 12% for the first, 0% for the second.

Compared with `CCN(CC)CCCCNc1ncc2cc(-c3c(Cl)cccc3Cl)c(NC(=O)NC(C)(C)C)nc2n1`, `O=C(NCCNc1ccnc(NCc2ccc(F)cc2)n1)c1cc2ccccc2s1` [GSK1379944] is lower in “%Inh” value: 23% for the first, 0% for the second.

Going from `CNC(=O)c1ccccc1Sc1ccc2c(/C=C/c3ccccn3)n[nH]c2c1` to `Cc1cc2cn[nH]c2cc1-c1cccc2c(N)c(C(N)=O)nnc12`, the “%Inh” value rises from 0% to 79%.

Compared with `NC(=O)c1cc(-c2ccccc2)cc2c(C3CCNCC3)c[nH]c12` [GSK301362], `C[C@@H](Oc1cc(-c2cnn(C3CCNCC3)c2)cnc1N)c1c(Cl)ccc(F)c1Cl` is higher in “%Inh” value: 9% for the first, 14% for the second.

Compared with `CCn1c(-c2nonc2N)nc2c(C#CC(C)(C)O)nc(OCCN)cc21.Cl.Cl` [GSK902056], `C[C@H]1Oc2cc(cnc2N)-c2c(nn(C)c2C#N)CN(C)C(=O)c2ccc(F)cc21` is higher in “%Inh” value: 0% for the first, 19% for the second.

For `C=CC(=O)Nc1cc2c(Nc3ccc(F)c(Cl)c3)ncnc2cc1OCCCN1CCOCC1` [GW781483], the “%Inh” value was 0%.
